Screening data as filed in PubChem BioAssay.
IL1B secr inh: qHTS for Inhibitors of Inflammasome Signaling: IL-1-beta AlphaLISA Primary Screen; AID 743279, 2014; THP-1 LPS/ATP IL-1B secretion, AlphaLISA, 16 h; hits give low values; 360,000 tested, 4.7% active; activity change, % at 57.5 µM; in the data active = activity change below about -50%; inconclusive = mostly about -30% to -49%
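Secreted IL-1B measured by AlphaLISA bead assay after 16 h compound exposure of THP-1 cells; compounds (final up to 57.5 uM) added 1 h before LPS (250 ng/mL) and ATP (1.25 mM) stimulation; lower signal means less secretion.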
DT40 TDP1 CPT: qHTS for Inhibitors of human tyrosyl-DNA phosphodiesterase 1 (TDP1): qHTS in cells in presence of CPT. Potency, µM (doses to about 46.2 µM), inactives show at the top dose activity change, negative = growth inhibition, most hits filed as inhibitors. chicken DT40 Tdp1-/-;hTDP1 cells + 20 nM CPT, ATP luminescence, 48 h. 420,000 tested, 12% active. AID 686979, 2013; note: potency is the fitted concentration of half-maximal effect; nearly all actives have a fitted effect of over 55% in size
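Cell growth measured by CellTiter-Glo luminescence after a minimum 48 h, 37 C compound exposure with 20 nM CPT in Tdp1-knockout DT40 cells stably expressing hTDP1, seeded 400/well; qHTS titration format.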
HT1080 IDH1KD tx: qHTS for induction of synthetic lethality in tumor cells producing 2HG: qHTS for the HT-1080-IDH1KD cell line; HT-1080 IDH1 knockdown viability, ATP luminescence, 48 h; Potency, µM (top dose mostly 46.1 µM), for inactives: at the top dose activity, negative = toxicity, actives largely listed as cytotoxic; 360,000 tested, 2% active; AID 686971, 2013;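 note: potency is the fitted concentration of half-maximal effect; 0% = DMSO wells and -100% = cell-free medium wells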
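Cytotoxicity counter-line: IDH1KD HT-1080, 48 h, CellTiter-Glo. Curves classed by r2, magnitude and activity.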
DT40 TDP1 no CPT: qHTS for Inhibitors of human tyrosyl-DNA phosphodiesterase 1 (TDP1): qHTS in cells in absence of CPT | Potency, µM (series often up to 46.2 µM), inactives show at the highest dose activity change, negative = growth inhibition, actives largely listed as inhibitors | 420,000 tested, 15% active | DT40 Tdp1-/- hTDP1 cells, no CPT, ATP luminescence, 48 h | AID 686978, 2013; note: potency is the fitted concentration of half-maximal effect; nearly all actives have a fitted effect of over 55% in size
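Cells were dispensed at 400 per well, compounds added by pin tool, plates incubated ≥48 hr at 37 °C, then CellTiter-Glo added for 30 min at room temperature before luminescence reading. Line: DT40 Tdp1-/- complemented with hTDP1; camptothecin omitted.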
HT1080-NT tox: qHTS for induction of synthetic lethality in tumor cells producing 2HG: qHTS for the HT-1080-NT fibrosarcoma cell line. HT-1080-NT fibrosarcoma viability, CellTiter-Glo ATP luminescence, 48 h. Potency, µM (titrated, usually from 46.1 µM), inactives show at the highest dose activity, negative = less viability, most hits filed as cytotoxic. 360,000 tested, 1.6% active;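 note: NT is the 2HG producing partner of a matched IDH1 knockdown line; potency is the fitted concentration of half-maximal effect; 0% = DMSO-treated cells and -100% = media-only wells without cells; nearly all actives have a fitted effect of over 55% in size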
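HT-1080-NT fibrosarcoma cells (2HG-overproducing), 750 cells/well in RPMI with 5% FBS, dosed after 2 h and incubated 48 h at 37C. CellTiter-Glo luminescence normalized to DMSO and no-cell wells; concentration-response curves fitted and classed.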
12-LOX inh: Primary qHTS assay for inhibitors of human arachidonate 12S-lipoxygenase (ALOX12): Round 2 | Polyunsaturated fatty acid lipoxygenase ALOX12 (Homo sapiens), P18054 | purified 12hLO, xylenol orange hydroperoxide absorbance | Potency, µM (series often up to 108 µM), inactives show top-dose activity change, negative = inhibition, most hits filed as inhibitors | 580,000 tested, 1.1% active | AID 1671190, 2021; note: potency is the fitted concentration of half-maximal effect
Target sequence (P18054 whole entry, looked up): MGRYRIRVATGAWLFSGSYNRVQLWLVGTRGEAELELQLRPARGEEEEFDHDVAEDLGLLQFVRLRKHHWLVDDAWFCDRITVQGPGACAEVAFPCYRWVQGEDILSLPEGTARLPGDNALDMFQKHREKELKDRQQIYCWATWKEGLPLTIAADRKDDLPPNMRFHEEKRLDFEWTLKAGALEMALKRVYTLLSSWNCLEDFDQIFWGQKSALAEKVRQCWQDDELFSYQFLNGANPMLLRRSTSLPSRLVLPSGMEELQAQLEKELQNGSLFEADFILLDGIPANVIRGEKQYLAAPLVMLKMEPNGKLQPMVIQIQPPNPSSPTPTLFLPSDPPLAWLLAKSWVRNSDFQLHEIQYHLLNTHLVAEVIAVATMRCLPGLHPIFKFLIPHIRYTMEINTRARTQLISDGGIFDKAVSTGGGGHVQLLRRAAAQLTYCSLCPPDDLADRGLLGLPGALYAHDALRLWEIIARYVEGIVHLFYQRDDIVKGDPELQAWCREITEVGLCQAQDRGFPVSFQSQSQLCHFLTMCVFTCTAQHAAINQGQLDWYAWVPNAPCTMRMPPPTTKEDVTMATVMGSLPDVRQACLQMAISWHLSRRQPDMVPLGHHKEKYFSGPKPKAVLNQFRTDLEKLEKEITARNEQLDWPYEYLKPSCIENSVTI
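Purified human 12hLO (150 nM final) in 25 mM Hepes, 0.01% Triton X-100, pH 7.0 was preincubated 15 min at room temperature with compound. Then 40 uM arachidonic acid was added, 30 min. Hydroperoxide was read by Fe-XO absorbance ratio 573/405 nm.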
Active calls of the source: *; ? = inconclusive; / = not tested or not shown; [ ] = remark or other dose. This excerpt belongs to a sample that is enriched for hits. Unless noted, calls come from the whole dose curve; as a rule, active = well fitted curve in the direction sought with a large enough effect; inconclusive = small, poorly fitted or top-dose-only effect, or another doubt; inactive = no such curve, though single readings can be large; an effect the other way counts as inactive or inconclusive. Unless noted, % is set by controls: 0 for no effect and ±100 for the full control effect.

SMILES | IL1B secr inh | DT40 TDP1 CPT | HT1080 IDH1KD tx | DT40 TDP1 no CPT | HT1080-NT tox | 12-LOX inh
COc1cccc(-c2cc(C(=O)Nc3ccc(N(C)C(C)=O)cc3)c3cc(Br)ccc3n2)c1 | -0.9 | 1.84µM* | -19.6% | 1.84µM* | -7.1% | ?
COc1ccc(-c2cc(OC(=O)c3ccc(F)cc3)c3c(C)oc(C)c3c(=O)c2)cc1OC | / | 18.4µM* | / | ? | / | ?
CCOc1cc(NC(=S)NCC(C)C)c(OCC)cc1NC(=O)c1ccco1 | -16.3 | 14.6µM* | -3.7% | ? | 1.9% | ?
COc1ccc(-n2c(SCC(=O)NCC3CCCO3)nc3n[nH]c(C)c3c2=N)cc1 (stereo not given) | -56.4* | ? | -3.6% | 18.4µM* | -6.6% | 0.0%
COc1ccc(-c2cc(C(=O)N(C)CCO)c3ccccc3n2)cc1 | / | / | / | / | / | 1.5%
C=CCNC(=O)C1CC1(c1cccc(C)c1)c1cccc(C)c1 (stereo not given) | / | 2.0% | ? | -23.9% | ? | 112.9%
O=C(CSCC(=O)NN=Cc1ccccc1)NN=Cc1ccccc1 | -0.8 | -11.8% | 2.0% | -26.7% | -3.0% | 13.2%
Cn1nnnc1C1CCCN(C(=O)c2ccccc2F)C1 (stereo not given) | / | / | / | / | / | 5.8%
COc1ccc(CNC(=O)CCCn2nc(C)c3c(C)n(-c4ccccc4)nc3c2=O)cc1 | ? | -3.0% | 9.9% | ? | 3.6% | -6.4%
Cc1ccc2c(c1)c(=O)c1ccccc1n2CCCC(=O)Nc1ccc(C)c(F)c1 | / | ? | / | ? | / | -23.7%
CN(C)c1nc2cc3c(cc2cc1CN(CC1CCCO1)C(=O)/C=C/c1cccs1)OCO3 (stereo not given) | / | 2.7% | / | -6.8% | / | 14.0%
O=C(Nc1cccs1)N1CCNc2cnc(Nc3cccc(C(F)(F)F)c3)nc2C1 | / | / | / | / | / | 25.0%[176 µM]
CCCCOc1ccc(NC2=NC3(CCCCC3)N=C(N)N2)cc1 | -28.1 | 5.17µM* | ? | 2.59µM* | ? | ?
O=S(=O)(Nc1nc2n(n1)C(c1ccc(F)cc1)C=C(c1ccccc1)N2)c1ccccc1 (stereo not given) | / | ? | / | 20.6µM* | / | 4.1%
COC(=O)c1ccc(NC(=O)c2cccc(N3C(=O)CCC3=O)c2)cc1 | 13.4 | 4.3% | 3.8% | -20.6% | 11.2% | -18.9%
O=C1S/C(=C\c2ccc(N3CCOCC3)o2)C(=O)N1c1ccccc1 | -104.2* | 1.64µM* | ? | 8.2µM* | ? | ?
CC(=O)N1CCCc2cc(S(=O)(=O)N3CCCC(C(=O)Nc4ccc(F)cc4F)C3)ccc21 (stereo not given) | / | ? | / | 20.6µM* | / | -12.8%
COc1ccc(C(=O)NC(C)Cc2c[nH]c3ccccc23)cc1 (stereo not given) | 2.2 | ? | 9.9% | ? | 5.1% | -9.3%
CCCNc1nc(-c2ccc([N+](=O)[O-])cc2)c(C(=O)Nc2ccccc2)s1 | / | / | / | / | / | -19.5%
O=C(O)c1ccccc1NC(=O)C(c1ccccc1)c1ccccc1 | 54.7 | -5.0% | -9.3% | -12.0% | 0.0% | ?
CCOC(=O)N1CCN(C(=O)c2cccc(NS(=O)(=O)c3ccc(F)c(F)c3)c2)CC1 | 16.8 | -18.1% | 20.6% | -14.8% | 17.8% | -15.7%
COc1cccc(C(C)(O)c2nc(-c3cccs3)cs2)c1 (stereo not given) | 13.8 | ? | 0.0% | ? | -12.8% | 4.47µM*
O=S(=O)(Cc1ccccc1)N1CCN(c2nc(-c3cccs3)nc3ccccc23)CC1 | / | ? | 4.4% | 12.6µM* | 17.7% | /
CCOCCn1c(N2CCNCC2)nc2c1c(=O)[nH]c(=O)n2C | / | / | / | / | / | 12.9%
O=C(O)c1ccc(N/N=C/c2ccc(-c3ccc(Cl)cc3Cl)o2)cc1 | 4.0 | 16.4µM* | ? | ? | ? | ?
SMILES | IL1B secr inh | DT40 TDP1 CPT | HT1080 IDH1KD tx | DT40 TDP1 no CPT | HT1080-NT tox | 12-LOX inh
O=C(c1ccccc1Oc1ccccc1)N1CCN(c2ccccc2F)CC1 | -11.8 | 18.4µM* | -24.7% | 16.4µM* | -24.1% | -1.6%
COc1ccc(-c2ccccc2)cc1NC(=O)c1ccncc1 | -22.6 | 1.7% | -0.4% | -21.4% | 13.0% | 7.8%
CCC1(CC)Cc2ccccc2-c2nc(-c3ccccc3)oc(=O)c21 | 6.3 | ? | -1.6% | 16.4µM* | 5.4% | /
Cc1nc(C)c(-c2ccc(SCC(=O)Nc3cccc(C)c3C)nn2)s1 | / | 16.4µM* | / | 20.6µM* | / | 0.0%
COc1ccc(CC(=O)N2CC[C@H]3CC(=O)N(CCN4CCOCC4)CC[C@H]3C2)cc1 | / | / | / | / | / | 11.5%[176 µM]
COc1ccc(S(=O)(=O)N(C)C[C@@H]2OCc3cn(nn3)CCCC(=O)N([C@H](C)CO)C[C@H]2C)cc1 | 18.9 | -3.2% | 24.7% | 15.9% | 23.3% | 4.6%
Cc1cccc(OCC2(CNCc3c(C)noc3C)C[C@@H](O)[C@@H](O)C2)n1 (stereo not given in full) | / | / | / | / | / | 31.6µM*
O=C(Nc1ccc(OCC(F)(F)C(F)F)c(C(F)(F)F)c1)c1ccccc1 | ? | 23.1µM* | ? | 23.1µM* | ? | -20.2%
N/C(=N/O)c1ccccc1N1CCC(Cc2ccccc2)CC1 | 34.6 | ? | -11.5% | 14.6µM* | -11.0% | 2.9%
CO[C@@H]1[C@@H](O[C@@H]2O[C@H](C)[C@@H](O[C@H]3C[C@@](C)(O)[C@@H](OC(=O)CC(C)C)[C@H](C)O3)[C@H](N(C)C)[C@H]2O)[C@@H](CC=O)C[C@@H](C)C(=O)/C=C/C2OC2C[C@@H](C)OC(=O)C[C@H]1OC(C)=O (stereo not given in full) | / | 3.76µM* | / | 3.35µM* | / | /
CCn1c(C)c(C)c2cc(C(=O)N3CCc4ccccc4C3)ccc21 | 25.9 | ? | 16.4µM* | 14.6µM* | ? | -27.8%
COc1ccc(NC(=O)CN2C(=O)COc3ccc(S(=O)(=O)N4CCCCC4)cc32)c(OC)c1 | -54.0* | 14.6µM* | 5.1% | ? | 18.8% | -12.8%
Cc1cccc(Nc2cc(C)nc3ccccc23)c1 | -91.5* | -0.7% | -17.4% | ? | -2.1% | -65.9%
COC(=O)C1=C(O)/C(=C\c2cc(C)n(-c3ccccc3F)c2C)N=C1C | 29.4 | -18.7% | 11.1% | -22.6% | 1.2% | ?
CC(=O)N1c2ccc(S(=O)(=O)N3CCN(c4cccc(Cl)c4)CC3)cc2CC1C (stereo not given) | / | ? | / | ? | / | 1.3%
COc1ccc(CNC(=S)Nc2cc(C)ccc2C)cc1 | 8.3 | ? | 2.6% | 18.4µM* | 4.9% | ?
CCn1c(C)c(C)c2cc(C(=O)NCCN3CCCCCC3)ccc21 | -29.3 | ? | -16.5% | ? | -22.3% | ?
